Reference: the supplement of paper PMC12669032
Unmarked numbers belong to inactive results.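 The calls were made as follows: active = AUC reduced over 20% with Padj below 0.05 in at least 2 of 3 replicates; inactive = otherwise.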

What was measured:
Assay in all cases: growth AUC relative to DMSO control (median of replicates) (fraction); higher = more growth (less inhibition), active = hit call of the paper
Settings in all cases: 20 µM; 24 h
Akkermansia muciniphila = system: Akkermansia muciniphila
Method in brief: (§1)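 For each compound at 20 µM (1% DMSO), gut bacterial monocultures seeded at OD600 0.05 grew anaerobically in mGAM at 37 °C in round-bottom 96-well plates. Hourly OD600 readings over 24 h gave growth curves whose minimum OD was set to 0. Area under these curves was normalised to the plate median of solvent-only wells, or to row and column medians on the industrial chemical plate. Values are medians of three biological replicates grown on separate days.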

Bacteroides caccae = system: Bacteroides caccae
Method in brief: as §1

Bacteroides clarus = system: Bacteroides clarus
Method in brief: as §1

Bacteroides dorei = system: Bacteroides dorei
Method in brief: as §1

Bacteroides stercoris = system: Bacteroides stercoris
Method in brief: as §1

[1] = system: Bacteroides thetaiotaomicron
Method in brief: as §1

Bacteroides uniformis = system: Bacteroides uniformis
Method in brief: as §1

[2] = system: Bifidobacterium longum subsp. longum
Method in brief: as §1

Clostridium difficile = system: Clostridium difficile
Method in brief: as §1

Collinsella aerofaciens = system: Collinsella aerofaciens
Method in brief: as §1

Coprococcus comes = system: Coprococcus comes
Method in brief: as §1

Escherichia coli ED1a = system: Escherichia coli ED1a
Method in brief: as §1

Escherichia coli IAI1 = system: Escherichia coli IAI1
Method in brief: as §1

Eubacterium rectale = system: Eubacterium rectale
Method in brief: as §1

[3] = system: Fusobacterium nucleatum subsp. animalis
Method in brief: as §1

Lactobacillus gasseri = system: Lactobacillus gasseri
Method in brief: as §1

Lactobacillus paracasei = system: Lactobacillus paracasei
Method in brief: as §1

Odoribacter splanchnicus = system: Odoribacter splanchnicus
Method in brief: as §1

[4] = system: Parabacteroides distasonis
Method in brief: as §1

Parabacteroides merdae = system: Parabacteroides merdae
Method in brief: as §1

Compound | growth AUC (Akkermansia muciniphila) | growth AUC (Bacteroides caccae) | growth AUC (Bacteroides clarus) | growth AUC (Bacteroides dorei) | growth AUC (Bacteroides stercoris) | growth AUC [1] | growth AUC (Bacteroides uniformis) | growth AUC [2] | growth AUC (Clostridium difficile) | growth AUC (Collinsella aerofaciens) | growth AUC (Coprococcus comes) | growth AUC (Escherichia coli ED1a) | growth AUC (Escherichia coli IAI1) | growth AUC (Eubacterium rectale) | growth AUC [3] | growth AUC (Lactobacillus gasseri) | growth AUC (Lactobacillus paracasei) | growth AUC (Odoribacter splanchnicus) | growth AUC [4] | growth AUC (Parabacteroides merdae)
COc1cc(OC)n2nc(S(=O)(=O)Nc3c(Cl)ccc(C)c3Cl)nc2n1 | 1.05 | 0.98 | 0.962 | 1.06 | 0.969 | 0.99 | 0.964 | 0.976 | 1.08 | 1.11 | 1.02 | 0.993 | 1.02 | 0.994 | 0.9 | 1.09 | 0.978 | 1.02 | 1.06 | 0.986
CCCCN(CC)c1c([N+](=O)[O-])cc(C(F)(F)F)cc1[N+](=O)[O-] | 0.993 | 1 | 0.964 | 1.01 | 1 | 1.02 | 0.99 | 1.01 | 1.11 | 1.04 | 1.03 | 0.994 | 1 | 0.864 | 1.04 | 1 | 1.03 | 1.05 | 1.06 | 1
CCOP(=S)(OCC)SCn1c(=O)oc2cc(Cl)ccc21 | 0.99 | 0.921 | 0.94 | 0.936 | 0.831 | 0.945 | 0.927 | 0.943 | 0.978 | 0.991 | 1 | 0.981 | 0.974 | 1 | 0.93 | 0.918 | 0.994 | 0.979 | 0.892 | 0.955
Oc1c(Cl)c(Cl)cc(Cl)c1Cl | 0.834 | 0.81 | 0.726 (active) | 0.758 | 0.684 | 0.794 | 0.636 (active) | 0.974 | 0.941 | 0.941 | 0.971 | 0.917 | 0.746 (active) | 0.947 | 0.923 | 0.936 | 1.02 | 0.666 (active) | 0.637 (active) | 0.786
N#Cc1nn(-c2c(Cl)cc(C(F)(F)F)cc2Cl)c(N)c1S(=O)(=O)C(F)(F)F | 1.09 | 0.823 | 0.966 | 0.961 | 1.16 | 0.996 | 0.961 | 0.936 | 0.866 | 1.03 | 0.968 | 1.04 | 1.02 | 0.945 | 1.01 | 1.01 | 0.929 | 0.978 | 0.904 | 0.97
COc1cccc(C(=O)NN(C(=O)c2cc(C)cc(C)c2)C(C)(C)C)c1C | 1.14 | 0.966 | 0.996 | 0.933 | 0.951 | 0.986 | 0.958 | 0.975 | 0.969 | 0.92 | 1.01 | 0.974 | 0.97 | 1.07 | 0.884 | 0.818 | 0.947 | 0.966 | 0.86 | 0.908
C[C@@H]1C[C@@H]([C@H](O)CC2CC(=O)NC(=O)C2)C(=O)[C@@H](C)C1 | 1.15 | 1.02 | 1.02 | 0.98 | 1.05 | 1.04 | 0.999 | 1.02 | 1.05 | 0.989 | 1.03 | 1.01 | 1.02 | 0.992 | 1.12 | 0.936 | 1.06 | 1.02 | 0.985 | 1.03
COC(=O)c1sccc1S(=O)(=O)NC(=O)Nc1nc(C)nc(OC)n1 | 1.13 | 0.932 | 0.994 | 0.875 | 0.961 | 0.924 | 1.03 | 1.09 | 0.944 | 0.898 | 0.962 | 0.97 | 0.967 | 1.14 | 0.975 | 0.859 | 1.03 | 1.01 | 0.969 | 0.973
